Over roughly 110,000 compounds, “z-score” has its median near -0.1; the highest 2% begin near 2. The full list was thinned out, with the highest values kept by preference. Calls of active or inactive are those of the source.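 Rule for the calls: active = z-score in the third read window above 3 or below -3; inactive = the rest.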
target: Metabotropic glutamate receptor 8 (Rattus norvegicus) (UniProt P70579); experiment: mGluR8 Gi/Go-coupled signaling modulation – cell-based, rat, thallium flux, HTS, primary screen (AID 488969); conditions: HEK293 rat mGluR8, GIRK (G protein-gated inwardly rectifying potassium channel) thallium flux, FluoZin2; at 10 µM; stronger effect = higher value; submaximal glutamate (EC20) added with thallium
Sequence (P70579 whole entry, looked up): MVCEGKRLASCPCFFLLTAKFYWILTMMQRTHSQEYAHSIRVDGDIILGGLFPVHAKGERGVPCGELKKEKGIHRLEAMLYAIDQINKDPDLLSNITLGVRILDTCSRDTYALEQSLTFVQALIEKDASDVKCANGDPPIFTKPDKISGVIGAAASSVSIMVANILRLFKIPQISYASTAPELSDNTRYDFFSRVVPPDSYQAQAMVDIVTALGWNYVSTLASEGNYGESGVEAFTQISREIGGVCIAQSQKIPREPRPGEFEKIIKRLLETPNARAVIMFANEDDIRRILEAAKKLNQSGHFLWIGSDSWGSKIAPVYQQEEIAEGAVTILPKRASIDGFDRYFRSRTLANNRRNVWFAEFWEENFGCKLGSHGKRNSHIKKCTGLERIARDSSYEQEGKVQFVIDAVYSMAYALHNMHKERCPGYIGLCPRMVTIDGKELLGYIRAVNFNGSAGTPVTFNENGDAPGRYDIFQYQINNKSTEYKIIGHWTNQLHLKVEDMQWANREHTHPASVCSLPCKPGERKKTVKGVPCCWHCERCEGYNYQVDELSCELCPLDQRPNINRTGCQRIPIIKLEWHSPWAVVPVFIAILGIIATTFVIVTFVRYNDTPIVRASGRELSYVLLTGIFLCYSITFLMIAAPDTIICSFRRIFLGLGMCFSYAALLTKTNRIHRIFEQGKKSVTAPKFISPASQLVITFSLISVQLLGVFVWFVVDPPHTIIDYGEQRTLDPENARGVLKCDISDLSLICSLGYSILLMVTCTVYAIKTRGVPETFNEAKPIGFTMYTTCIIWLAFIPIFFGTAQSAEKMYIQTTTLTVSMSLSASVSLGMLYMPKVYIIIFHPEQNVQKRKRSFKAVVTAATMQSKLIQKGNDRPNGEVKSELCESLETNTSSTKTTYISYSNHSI

Compound	z-score
O=c1c2ccccc2c(C=NCc2ccccn2)c(O)n1-c1ccccc1	9.73 (active)
O=C(OCC(=O)N1CCCCC1)c1cc(NS(=O)(=O)c2ccc(Cl)c([N+](=O)[O-])c2)ccc1O	-0.652
COC(=O)Nc1snnc1C	-0.189
CCCOc1ccc(C2/C(=C(\O)c3c(C)[nH]c(C(=O)OC)c3C)C(=O)C(=O)N2CCN(C)C)cc1 (configuration not stated)	0.491
CCC(=O)Nc1nnc(-c2ccco2)o1	2.14
c1ccc(-n2nnnc2NC2CCCCC2)cc1	-0.018
CCC(NC(=O)NC1=NCCS1)(C(F)(F)F)C(F)(F)F	0.399
CCc1ccc2[nH]c(O)c(N=Nc3nc(-c4ccccc4)cs3)c2c1	2.89
O=C(Oc1ccc(-c2nnco2)cc1)N(c1ccccc1)c1ccccc1	0.519
COc1ccc(CC(=O)N(c2ccccc2)c2nc(C)cs2)cc1	-0.721
COc1ccc(C(=O)N2CCC(C(=O)c3ccc(F)cc3)CC2)cc1	-1.67
Cc1ccc(C(C(=O)NCC2CCCO2)N(Cc2ccccc2F)C(=O)Cn2nnc(-c3cccs3)n2)cc1 (configuration not stated)	-0.157
C=CCN1C(=O)/C(=C2/Sc3ccccc3N2CCCS(=O)(=O)O)SC1=S	-0.352
O=C(CCN1C(=O)COc2ccccc21)NCCN1CCc2ccccc2C1	-0.306
Cc1cccc(-n2c(C)cc(/C=N/O)c2C)c1	-0.205
COc1cc(C=O)c(Br)cc1OC1CCCC1	2.09
O=C(Nc1cc(C(F)(F)F)ccc1N1CCOCC1)c1cccs1	1.15
O=C(Nc1cccnc1)c1cccs1	-0.52
CCOC(=O)c1c(C)[nH]c(C(=O)COC(=O)CNC(=O)c2ccc(Cl)cc2Cl)c1C	-0.202
Cn1cc(S(=O)(=O)CC(=O)Nc2ccc(Br)cc2)c2ccccc21	-0.0267
O=C(Nc1ccc2c(c1)OCCO2)C1CCCN(S(=O)(=O)c2cccc3nsnc23)C1 (configuration not stated)	0.545
CCN1CCN(C(CNC(=O)c2ccc3c(c2)OCO3)c2cccnc2)CC1 (configuration not stated)	-0.319
Cc1ccc(-c2cn(-c3ccccc3)c(SCC(=O)NC3CCS(=O)(=O)C3)n2)cc1C (configuration not stated)	3.44 (active)

Compound	z-score
CC(Nc1ccc(Br)cc1)C(=O)N/N=C/c1ccccc1OCc1ccccc1 (configuration not stated)	-0.283
CN(CCOC(=O)C1c2ccccc2Oc2ccccc21)C(C)(C)C	0.442
Cc1cc(NC(=O)c2ccc(C)s2)n(-c2ccccc2)n1	0.239
CCOc1ccc(NC(=O)Nc2cccs2)cc1	2.37
O=C(CNC1CCCCCC1)Nc1ccc(N2CCCC2)cc1	2.66
COc1ccc(Cn2nnnc2C(c2ccc(C)cc2)N2CCN(C3CCCC3)CC2)cc1 (configuration not stated)	0.353
COC(=O)c1ccccc1NC(=S)NC(=O)c1cccc2ccccc12	0.972
Cc1cc2cc(CN(CC3CCCO3)C(=S)Nc3ccccc3)c(=O)[nH]c2cc1C (configuration not stated)	-0.235
CCNC(=S)NN(c1ccccc1)c1ccccc1	0.837
CCOc1ccc(/C=C/C(=O)NCCc2ccc(OC)c(OC)c2)cc1	-0.114
Cc1ccc(S(=O)(=O)NCC(C)NS(C)(=O)=O)cc1 (configuration not stated)	-0.186
S=c1[nH]nc(-c2ccc3ccccc3n2)n1-c1ccc2ncccc2c1	-0.148
Cc1cccnc1NC(=S)NC(=O)c1cccs1	0.0645
N#Cc1cc2cc3c(cc2nc1N1CCOCC1)OCO3	-0.918
CCN1C(=O)CC(N2CCC(Cc3ccccc3)CC2)C1=O (configuration not stated)	-0.239
COC(=O)CNc1nc(OC)nc(N(C)C)n1	0.391
Cc1cc(Oc2ccc(C)c(Cl)c2)nc(SCC(=O)c2ccccc2)n1	-0.36
Cc1c(N=C2SCC(=O)N2/N=C/c2ccccc2)c(=O)n(-c2ccccc2)n1C	-0.023
Cc1ccc(S(=O)(=O)NCCCN(C)C)cc1	2.95
Cc1ccc(-n2c(Cc3cccn3C)nnc2SCC(=O)NC2CCCCC2)cc1	0.061
CCNC(=S)NNC(=O)c1cccc(Br)c1	0.0953
CCN1CCN(c2cc(C)c3cc(NC(=O)c4ccc(Br)o4)ccc3n2)CC1	3.44 (active)
CC(C)C(c1nnnn1C1CCCC1)N(C)C1CCCCC1 (configuration not stated)	-0.559

Compound	z-score
Cc1ccc(/C=N/NC(=O)c2cccc([N+](=O)[O-])c2)o1	-0.121
CCCC(=O)Nc1nc2ccc3nc(C)sc3c2s1	-0.507
CCn1c(=S)[nH]c2ccccc21	0.63
CCCOc1ccc(OCC(=O)c2[nH]c(C)c(C(C)=O)c2C)cc1	0.149
Cc1cc(C)cc(NS(=O)(=O)c2ccc(NC(=S)NC(=O)c3cccs3)cc2)c1	0.901
Cc1cc(NC(=O)C(C)C)ncc1NC(=O)Cc1ccccc1	1.07
CC12C(=O)N(c3cccc4cccnc34)C(=O)C1C1C=CC2C1 (configuration not stated)	0.818
Cc1onc(-c2ccccc2Cl)c1C(=O)NCc1ccccc1	0.341
CCOc1ccccc1OCCCCCc1c(C)n[nH]c1C	3.05 (active)
CCn1nc2cc(C(=O)NCCc3cccs3)ccc2c1OC	-0.218
Cc1cc(C)n(-c2nc3ccccc3nc2Nc2ccc(CC(=O)O)cc2)n1	1.13
Cc1ccc(Cn2c(NCCc3ccccc3)nc3c2c(=O)n(C)c(=O)n3C)cc1	-0.251
CN(C)CCn1c(=S)[nH]c2ccccc2c1=O	-0.191
NC(=O)CCn1nc(-c2ccc(Cl)cc2)c2ccccc2c1=O	-0.686
O=C(NCc1cccs1)c1nc2c(nnn2Cc2ccc(F)cc2)c(=O)[nH]1	-1
Cc1ccc(Cl)cc1NC(=S)NCc1cccn1C	6.81 (active)
CC(C)(C)n1nc2c(c1NC(=O)c1ccco1)CS(=O)C2 (configuration not stated)	0.0777
CCn1c(SCC(=O)NC(C)(C)C)nnc1-c1ccoc1C	0.155
CCC(Cc1ccccc1)NC(=O)C1CCC(CNc2c(N3CCCC3)c(=O)c2=O)CC1 (configuration not stated)	0.312
Cc1ccc(S(=O)(=O)N(C)CCCC(=O)Nc2cccc3ccccc23)cc1	-0.456
CCOc1ccc(CC(=O)Nc2c(C(N)=O)oc3ccc(Br)cc23)cc1OCC	-0.0702
Cn1ccc(C(=O)N2CCCc3ccccc32)n1	-0.0997
Cc1c(C(=O)OCC(=O)N2CC(C)OC(C)C2)oc2ccc(Br)cc12 (configuration not stated)	-0.32

Compound	z-score
Nc1ncnc(Nc2ccc(F)cc2)n1	0.0495
CCOc1cc(CNCc2ccccn2)ccc1OCC(=O)NC1CCCCC1	-0.535
CCn1c(CNC(=O)c2cccc(C)c2)nnc1SCC(=O)NC1CCCCC1C (configuration not stated)	0.161
Cc1ccc(C(=O)NNc2nc3ccccc3nc2C(F)(F)F)cc1	5.19 (active)
O=C(NC(=S)Nc1ccc(S(=O)(=O)N2CCCCCC2)cc1)c1cccs1	-0.208
CC1CCc2c(sc(NC(=O)CSc3ncnc4c3cnn4-c3ccccc3Cl)c2C#N)C1 (configuration not stated)	-0.899
N#CCCN(Cc1cccnc1)C(=O)Nc1ccccc1	-0.271
CCOC(=O)C1=NN(C(=O)c2ccco2)C2(CC2)C1	-0.239
Cc1ccc(NC(=O)c2cc(-c3ccccc3)nn2-c2ccccc2)cc1	1.28
O=c1c(-c2ccccc2)nc(-c2ccccc2)cn1O	2.86
COc1ccccc1OCc1ccc(C(=O)NN)cc1	-0.037
Cn1c(=O)c2c(nc(NCc3ccc4c(c3)OCO4)n2Cc2ccccc2)n(C)c1=O	-1.09
COC(=O)C1=NN(C(=O)c2ccccc2)C(C)(O)C1 (configuration not stated)	0.19
CCOC(=O)C1=C(Nc2ccccc2)CC(C)(O)C(C(=O)OCC)C1c1ccc(Cl)cc1 (configuration not stated)	-0.445
O=C(CN1CCN(Cc2ccccc2)CC1)Nc1cccc(C(F)(F)F)c1	7.94 (active)
Cc1cc(Cl)c(S(=O)(=O)Nc2ccc(Cl)cn2)cc1OCC(N)=O	0.203
COC(=O)c1cc(C(=O)OC)cc(N2C(=O)CC(Sc3nc(C)cc(C)n3)C2=O)c1 (configuration not stated)	0.178
COc1ccccc1OCCCCCc1c(C)n[nH]c1C	-0.151
COC(=O)c1ccccc1NC(=O)C1CC(=O)N(c2ccc(F)cc2)C1 (configuration not stated)	2.15
CCOC(=O)CSC1=Nc2ccccc2C2=NC(CC(=O)NCc3ccccc3)C(=O)N12 (configuration not stated)	2.91
O=C(O)C1[C@H]2C(=O)N(C3CCCC3)C[C@]23C=C[C@H]1O3 (some centres not stated)	0.231
C=CCn1c(SCc2c(C)noc2C)nc2sc3c(c2c1=O)CCCC3	-0.0819
O=C(CNc1ccc(C(F)(F)F)cc1[N+](=O)[O-])OCC(=O)c1ccccc1	-0.875

Compound	z-score
Cc1cc(C)nc(N2CCCC(C(=O)NCC(c3ccccc3)c3ccccc3)C2)n1 (configuration not stated)	0.0177
Cc1cccc(-n2c(-c3csc(C)c3C)n[nH]c2=S)c1	0.00757
Cc1[nH]n(-c2ccc(Cl)cc2)c(=O)c1C=NC12CN3CN(CN(C3)C1)C2	-0.111
COCCn1c(=S)[nH]c2cc(C(=O)N3CCC(C(N)=O)(N4CCCCC4)CC3)ccc2c1=O	-0.286
COc1ccc(C(C)=O)cc1CN1C(=O)C(C)N(c2ccc(C)cc2)C1=O (configuration not stated)	-0.0103
CCOC(=O)c1cn(-c2ccccc2CO)c2c(F)c(F)c(F)cc2c1=O	-0.237
O=C(COc1ccc(S(=O)(=O)N2CCOCC2)cc1)Nc1ccccc1C(F)(F)F	1.25
O=C(NC1CCCCC1)N(C1=NCCCCC1)c1ccc(Br)cc1	-0.204
CN(C)[C@@H]1CCC[C@H]1OC(=O)C(c1ccccc1)c1ccccc1	-1.41
CCOc1ccc(NC(=O)CSc2nccn2C)cc1	-0.0963
COC(=O)CCC(=O)Nc1cccc(Cl)c1	-0.0969
Cn1c(=O)c2c(ncn2CC(=O)Nc2ccccc2)n(C)c1=O	0.318
Nc1nc(CN2CCC(Cc3ccccc3)CC2)nc(Nc2ccccc2)n1	2.39
CCc1nc(C)cn1S(=O)(=O)c1cc(Cl)c(OC)cc1Cl	2.99
COc1cccc2sc(NC(=O)c3ccc(Br)s3)nc12	0.601
O=C(N1CCCCC1)N1CCN(C(=O)N(c2ccccc2)c2ccccc2)CC1	3.16 (active)
COc1ccc(OC)c(-c2oc3ccccc3c(=O)c2O)c1	0.149
Cc1ccc(OCC(=O)NNC(=O)C(C)Sc2ncnc3sc(C)c(C)c23)cc1 (configuration not stated)	7.7 (active)
COc1ccc(CCCC(=O)NC2CCCCC2)cc1	-0.301
Cc1ccc(-c2cc(-c3ccccc3)[nH]c(=S)c2C#N)cc1	3.09 (active)
